# According to the supplement of paper PMC12350171:
# Structures can show the parent of a compound that is named as a salt. A number with no mark means an inactive call.
# Columns and labels:
# Details in all cases: 20 µM
# [1] = system: Salmonella enterica typhimurium; assay: growth AUC normalised to DMSO control (fraction of control); higher = less growth inhibition, active = hit call of the paper
# In short: (§1)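 For the AUC endpoint, growth curves were integrated by the trapezoidal rule up to the exponential-to-stationary transition and normalised to DMSO controls on the same plate. The curves came from OD578 readings taken hourly for 24 h, in three biological replicates. Pathogens had been passaged anaerobically twice and inoculated at an OD578 of 0.01 into pre-reduced mGAM plates carrying 20 μM compound and 1% DMSO, sealed with breathable membranes. Medium for Haemophilus parainfluenzae also contained hemin and NAD.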
# [2] = system: Shigella flexneri; assay: as above
# In short: as §1
# [3] = system: Vibrio cholerae; assay: as above
# In short: as §1
# [4] = system: Yersinia pseudotuberculosis; assay: as above
# In short: as §1
# [5] = system: P. vulgatus RND KO; assay: growth AUC normalised to DMSO control (median) (fraction of control); higher = less growth inhibition, active = hit call of the paper
# In short: (§2)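 Strains were passaged twice overnight without oxygen, then grown in mGAM in 96-well plates with each approved-drug library compound at 20 μM and 1% DMSO, starting at OD578 0.01. OD578 was read hourly for 24 h inside an anaerobic incubator. Curves were truncated at entry into stationary phase, and the trapezoidal-rule area under the curve was normalised to same-plate vehicle wells. The value is the median across three biological replicates.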
# [6] = system: P. vulgatus WT; assay: as above
# In short: as §2
# [7] = system: S. enterica typhimurium WT; assay: as above
# In short: as §2
# [8] = system: S. enterica typhimurium tolC KO; assay: as above
# In short: as §2
# 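Wherever growth AUC normalised to DMSO control (median) is given: active when median AUC fell below 0.1.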
SMILES,growth AUC normalised to DMSO control [1],growth AUC normalised to DMSO control [2],growth AUC normalised to DMSO control [3],growth AUC normalised to DMSO control [4],growth AUC normalised to DMSO control [5],growth AUC normalised to DMSO control [6],growth AUC normalised to DMSO control [7],growth AUC normalised to DMSO control [8]
CNS(=O)(=O)Cc1ccc2[nH]cc(CCN(C)C)c2c1 [Sumatriptan succinate],0.996,0.967,0.988,1,1.03,1.01,1.01,1
CC[C@H](C)[C@H](N)C1=N[C@H](C(=O)N[C@@H](CC(C)C)C(=O)N[C@H](CCC(=O)O)C(=O)N[C@H](C(=O)N[C@H]2CCCCNC(=O)[C@H](CC(N)=O)NC(=O)[C@@H](CC(=O)O)NC(=O)[C@H](Cc3cnc[nH]3)NC(=O)[C@@H](Cc3ccccc3)NC(=O)[C@H]([C@@H](C)CC)NC(=O)[C@@H](CCCN)NC2=O)[C@@H](C)CC)CS1 [Bacitracin],0.996,0.98,1.15,0.976,0.137,0.104,1.01,1.01
CC(C(=O)O)c1ccc(N2Cc3ccccc3C2=O)cc1 (stereo unspecified) [Indoprofen],0.992,1.01,1.03,1.01,0.975,0.971,0.993,0.997
OC(CCN1CCCC1)(c1ccccc1)C1CCCCC1 (stereo unspecified) [Procyclidine hydrochloride],0.975,0.953,0.937,0.984,0.96,0.941,1.01,0.983
CCN(CC)CCOC(=O)C(c1ccccc1)C1CCCCC1 (stereo unspecified) [Drofenine hydrochloride],0.989,1.01,0.929,1,1.01,1.03,0.989,0.943
CC(CNC1CCCCC1)OC(=O)c1ccccc1 (stereo unspecified) [Hexylcaine hydrochloride],0.993,0.97,0.996,0.986,1,1.01,0.995,0.992
Cn1c(=O)c2c(ncn2CCO)n(C)c1=O [Etofylline],0.998,0.993,1.01,1.01,0.998,1.02,0.999,0.993
C[C@@H]1C[C@H]2[C@@H]3CCC4=CC(=O)C=C[C@]4(C)[C@@]3(Cl)[C@@H](O)C[C@]2(C)[C@@]1(OC(=O)c1ccco1)C(=O)CCl [Mometasone furoate],1.02,1.07,1.01,1.03,1.04,1.06,1.01,0.991
Clc1ccc(COC(Cn2ccnc2)c2ccc(Cl)cc2Cl)cc1 (stereo unspecified) [Econazole nitrate],0.977,0.987,0.962,1.01,0.899,0.902,1,0.912
CC(=O)OCC(=O)[C@@]1(OC(C)=O)[C@@H](C)C[C@H]2[C@@H]3C[C@H](F)C4=CC(=O)C=C[C@]4(C)[C@@]3(F)[C@@H](O)C[C@@]21C [Diflorasone Diacetate],1,0.977,1.01,1.01,1,1.03,0.997,1
CCCNC(C)C(=O)Nc1c(C)csc1C(=O)OC (stereo unspecified) [Articaine hydrochloride],0.949,1.03,1.08,1.03,1.04,1.06,1.01,0.997
CN1CCN(CCCN2c3ccccc3Sc3ccc(S(=O)(=O)N(C)C)cc32)CC1 [Thioproperazine dimesylate],0.999,0.986,0.968,1,1.03,1.01,0.994,0.96
C[C@@H](O[C@H]1OCCN(Cc2n[nH]c(=O)[nH]2)[C@H]1c1ccc(F)cc1)c1cc(C(F)(F)F)cc(C(F)(F)F)c1 [Aprepitant],0.993,0.978,0.985,0.976,0.0129 (active),0.0137 (active),0.994,0.997
CC1COc2c(N3CCN(C)CC3)c(F)cc3c(=O)c(C(=O)O)cn1c23 (stereo unspecified) [Ofloxacin],0.00746 (active),0.0235 (active),0.031 (active),0.0386 (active),0.0133 (active),0.0136 (active),0.0106 (active),0.00311 (active)
C[C@H]1C[C@H]2[C@@H]3CCC4=CC(=O)C=C[C@]4(C)[C@@]3(F)[C@@H](O)C[C@]2(C)[C@@]1(O)C(=O)CO [Betamethasone],0.985,0.957,0.979,0.988,0.986,0.98,1,0.991
Clc1ccc(C(Cn2ccnc2)OCc2c(Cl)cccc2Cl)c(Cl)c1 (stereo unspecified) [Isoconazole],0.997,1.01,0.949,1.01,0.95,0.949,0.995,0.953

SMILES,growth AUC normalised to DMSO control [1],growth AUC normalised to DMSO control [2],growth AUC normalised to DMSO control [3],growth AUC normalised to DMSO control [4],growth AUC normalised to DMSO control [5],growth AUC normalised to DMSO control [6],growth AUC normalised to DMSO control [7],growth AUC normalised to DMSO control [8]
CN[C@@H]1[C@H](O[C@H]2[C@H](O[C@H]3[C@H](O)[C@@H](O)[C@H](N=C(N)N)[C@@H](O)[C@@H]3N=C(N)N)O[C@@H](C)[C@]2(O)C=O)O[C@@H](CO)[C@H](O)[C@H]1O [Streptomycin sulfate],1.02,1.05,1.06,0.965,1.05,1.09,0.983,1
COc1ccc2cc([C@H](C)C(=O)O)ccc2c1 [(S)-Naproxen],0.992,1.01,0.96,0.964,1.01,1.04,0.994,0.998
Cc1ncc(CO)c(CO)c1O [Pyridoxine hydrochloride],0.992,1.01,0.996,1,1.01,1.01,1.01,0.992
CCN(CC)CCNC(=O)c1cc(Cl)c(N)cc1OC [Metoclopramide monohydrochloride],0.994,0.978,0.989,0.993,0.977,0.971,1,1
C1N2CN3CN1CN(C2)C3 [Methenamine],1.02,1.02,1.05,1.03,1,1.03,1,0.991
CN(C)CCCN1c2ccccc2CCc2ccc(Cl)cc21 [Clomipramine hydrochloride],0.992,1,0.874,1.01,0.976,0.957,1.01,0.962
CO[C@@H]1[C@@H](O[C@@H]2O[C@H](C)[C@@H](O[C@H]3C[C@@](C)(O)[C@@H](OC(=O)CC(C)C)[C@H](C)O3)[C@H](N(C)C)[C@H]2O)[C@@H](CC=O)C[C@@H](C)[C@@H](O)/C=C/C=C/C[C@@H](C)OC(=O)C[C@H]1OC(C)=O [Josamycin],0.937 (active),0.995,0.0145 (active),0.971,0.0124 (active),0.00854 (active),0.967,0.0649 (active)
CCN(CCCc1ccccc1)CCCc1ccccc1 [Alverine citrate salt],0.985,0.966,0.841 (active),0.971,1.02,1.03,1,0.961
C#C[C@]1(O)CC[C@H]2[C@@H]3CCc4cc(OC)ccc4[C@H]3CC[C@@]21C [Mestranol],0.987,1.01,1.01,1.01,0.968,0.96,0.999,0.988
S=c1[nH]cnc2nc[nH]c12 [Mercaptopurine],0.997,1.01,1,0.987,1.01,1,1,0.998
CN(C)CCOC(=O)COc1ccc(Cl)cc1 [Meclofenoxate hydrochloride],0.977,0.942,0.977,0.935,0.996,0.985,1.01,0.995
CC1(C)NC(=O)N(c2ccc([N+](=O)[O-])c(C(F)(F)F)c2)C1=O [Nilutamide],0.928,0.977,0.957,1,0.964,0.952,0.992,0.999
NC(=O)N1c2ccccc2CC(=O)c2ccccc21 [Oxcarbazepine],0.971,0.952,0.981,0.992,0.989,0.995,0.999,1
COc1ccccc1OCCNCC(O)COc1cccc2[nH]c3ccccc3c12 (stereo unspecified) [Carvedilol],1.02,1,0.994,0.997,0.995,0.989,0.994,0.944
CCCCCN(CCCCC)C(=O)C(CCC(=O)O)NC(=O)c1ccc(Cl)c(Cl)c1 (stereo unspecified) [Lorglumide sodium salt],1,0.965,0.986,1.01,0.947,0.959,1,0.991
NS(=O)(=O)c1cc(C(=O)O)cc(N2CCCC2)c1Oc1ccccc1 [Piretanide],1.03,1.07,1.08,1.01,1.06,1.07,1,0.997
